Sampled rows, rich in hits. Any-hit rate of the full collection: about 19%.
HT1080 IDH1KD tx: kills HT-1080 cells with IDH1 knockdown; HT-1080 IDH1 knockdown viability, ATP luminescence, 48 h; Potency, µM (titrated, usually from 46.1 µM), inactives show at the top dose activity, negative = toxicity, usual class: cytotoxic; actives 2% (n = 360,000);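 also: 0% = DMSO wells and -100% = cell-free medium wells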
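Luminescent ATP read-out (CellTiter-Glo, 10 min at room temperature) after 48 h compound exposure at 37 °C gave viability of IDH1-knockdown HT-1080 cells. Activity was normalised to DMSO and cell-free wells, then fitted as concentration-response curves.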
DT40 TDP1 no CPT: qHTS for Inhibitors of human tyrosyl-DNA phosphodiesterase 1 (TDP1): qHTS in cells in absence of CPT; DT40 Tdp1-/- hTDP1 cells, no CPT, ATP luminescence, 48 h; Potency, µM (top dose mostly 46.2 µM), inactives show at the top dose activity change, negative = growth inhibition, actives largely listed as inhibitors; actives 15% (n = 420,000); AID 686978, 2013; also: nearly all actives have a fitted effect of over 55% in size
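Compound effects on proliferation are scored in DT40 Tdp1-/-;hTDP1 cells in the absence of CPT. ATP levels (CellTiter-Glo luminescence) are recorded after a ≥48 hr, 37 °C incubation.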
HT1080NT lethal: kills 2HG-producing HT-1080-NT fibrosarcoma cells; HT-1080-NT fibrosarcoma viability, CellTiter-Glo ATP luminescence, 48 h; actives 1.6% (n = 360,000); AID 686970; Potency, µM (doses to about 46.1 µM), for inactives: at the top dose activity, negative = less viability, hits mostly cytotoxic;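 also: NT is the 2HG producing partner of a matched IDH1 knockdown line; 0% = DMSO-treated cells and -100% = media-only wells without cells; nearly all actives have a fitted effect of over 55% in size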
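HT-1080-NT; 750 cells/well; 5% FBS RPMI; 48 h compound, 37 degrees C; CellTiter-Glo luminescence; curve fitting and curve-class assignment.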
KB-V1 MDR tox: kills drug-selected multidrug resistant KB-V1 cells; KB-V1 MDR cells viability, CellTiter-Glo, 72 h; Potency, µM (highest dose often 46.1 µM), most hits filed as cytotoxic; actives 3.4% (n = 400,000); AID 1347076; also: nearly all actives have a fitted effect of over 60% in size
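Cytotoxicity toward P-gp-expressing KB-V1 cells was determined as loss of CellTiter-Glo luminescence after 72 h at 37 degrees C. Compounds were tested in quantitative HTS format across a concentration range, with curves fitted to normalized data.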
KB-3-1 tox: kills parental KB-3-1 adenocarcinoma cells; actives 1.4% (n = 400,000); AID 1347075; Potency, µM (series often up to 46.1 µM), usual class: cytotoxic; KB-3-1 viability, CellTiter-Glo ATP luminescence, 72 h; also: nearly all actives have a fitted effect of over 60% in size
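72 h, 37 °C compound treatment of KB-3-1 parental cells; CellTiter-Glo added, 10 min, luminescence read. Data corrected against DMSO-only plates and normalized before curve fitting.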
DT40 TDP1 CPT: DT40-hTDP1 cell growth loss with CPT; chicken DT40 Tdp1-/-;hTDP1 cells + 20 nM CPT, ATP luminescence, 48 h; Potency, µM (titrated, usually from 46.2 µM), without a hit: top-dose activity change, negative = growth inhibition, actives largely listed as inhibitors; actives 12% (n = 420,000); also: nearly all actives have a fitted effect of over 55% in size
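Chicken DT40 Tdp1-/- cells stably complemented with human TDP1 were seeded at 400 cells/well in medium containing 20 nM camptothecin, exposed to pin-transferred compounds, and grown at 37 °C for at least 48 hr. Viability was read as ATP luminescence.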
* marks the source's active call; other numbers are inactive results; i = inactive; ? = inconclusive; . = no result shown; ! = repeats disagree. Calls follow the shape of the dose curve; as a rule, active = well fitted curve in the direction sought with a large enough effect; inconclusive = small, poorly fitted or top-dose-only effect, or another doubt; inactive = no such curve, though single readings can be large; an effect the other way counts as inactive or inconclusive. Unless noted, % is scaled to controls: 0 for no effect and ±100 for the full control effect; potency is read from the fitted curve at half-maximal effect.

SMILES	HT1080 IDH1KD tx	DT40 TDP1 no CPT	HT1080NT lethal	KB-V1 MDR tox	KB-3-1 tox	DT40 TDP1 CPT
CCOC(=O)c1c(C)oc2nc(C)nc(NCCc3ccc(OCC)cc3)c12	.	5.17µM*	.	?	i	6.51µM*
O=C(COc1cccc(F)c1)Nc1nc(-c2ccccn2)cs1	?	2.59µM*	-20.6%	?	?	5.17µM*
COCCCn1c(=O)/c(=C\c2ccccc2OC(F)F)s/c1=C(/C#N)C(=O)NC(C)C	2.1%	-9.2%	4.7%	i	i	-21.1%
CC1CCc2c(sc3ncnc(N4CCOCC4)c23)C1 (stereo not drawn)	?	?	?	14.6µM*	i	?
O=C(CN1CCC(n2nnc3cc(C(F)(F)F)ccc32)CC1)N1CCc2ccccc21	4.9%	10µM*	0.0%	?	i	13µM*
Cn1c(=O)c(C(=O)CCl)c(N)n(CC2CC2)c1=O	2.8%	18.4µM*	4.6%	i	i	23.1µM*
COc1cc(-c2coc3c(C(=O)NCc4cccc(Cl)c4)cccc23)ccc1O	23.1µM*	18.4µM*	?	?	i	?
NC(=O)c1ccsc1NC(=O)COC(=O)Cc1c[nH]c2ccccc12	-4.9%	16.4µM*	-2.6%	i	i	?
CN(c1ccccc1)c1ncccn1	0.0%	-16.0%	11.5%	i	i	-8.6%
COc1ccc(C(=O)/C=C2/c3ccccc3CC(C)(C)N2C)cc1OC	12.4%	16.4µM*	6.0%	?	i	?
CCOC(=O)[C@]12CCCC=C1N(Cc1ccco1)C(=O)[C@H](CC(=O)NCc1cccs1)C2	2.3%	25.9µM*	20.3%	i	i	?
CC(=O)Oc1ccc(OC(C)=O)c(SCCCCCCl)c1	?	2.91µM*	?	i	i	2.06µM*
CCOC(=O)N1CCN(C(=O)C[C@@H]2C[C@@]3(C(=O)OC)CCCCC=C3N(Cc3ccc(Cl)cc3Cl)C2=O)CC1	-25.5%	11.6µM*	-26.4%	?	i	20.6µM*
CC1=C(C(=O)OCc2ccc3c(c2)OCO3)C(c2ccccc2OCc2ccccc2)NC(=O)N1 (stereo not drawn)	?	25.9µM*	?	?	i	?
Cc1ccc(NC(=O)c2ccc3oc(=O)c(S(=O)(=O)c4ccccc4)cc3c2)cc1C	.	-11.9%	.	i	i	-14.4%
CC(C)CN1CCC1(C)C(=O)Nc1cccc(C#N)c1 (stereo not drawn)	6.8%	-25.7%	19.1%	i	i	-10.9%
C/C(CCC(C)C)=N\NC(=S)NCc1ccccc1	3.1%	?	0.8%	i	i	?
O=C(NCc1ccco1)c1cc(-c2ccco2)on1	1.0%	?	-1.8%	i	i	23.1µM*
Cc1ccc2c(=O)cc(C(=O)Nc3cccc(C(F)(F)F)c3)oc2c1C	.	?	.	i	i	-26.9%
CCN(C(=O)Cn1cc(C(=O)c2ccc(F)cc2)c(=O)c2ccc(C)nc21)c1cccc(C)c1	.	?	.	i	i	16.4µM*
Nc1cc(N)cc(Cc2ccccc2)c1	0.2%	-10.5%	8.4%	i	i	-13.3%
CC(C)C[C@H]1CN(CCCC[C@H]2CNC(=O)C(=O)N2CCc2ccc(O)cc2)C(=O)C(=O)N1CCc1ccc(O)cc1	16.5%	-16.8%	21.3%	?	i	3.8%
CC(=O)N1CCN(c2nc(C)nc3sc4c(c23)CCC(C)C4)CC1 (stereo not drawn)	-7.5%	-21.8%	-11.2%	i	i	-19.8%
Cc1ccc(NC(=O)COC(=O)Cc2ccc(Br)cc2)cc1S(=O)(=O)N1CCOCC1	20.9%	-12.3%	13.1%	i	i	-1.4%
CCOc1ccccc1C1N=C(N)Nc2nc3ccccc3n21 (stereo not drawn)	.	-2.6%	.	i	i	5.7%
NC(=O)C1=C[C@H](c2ccc(C(F)(F)F)cc2)C[C@H](OCc2ccc(CO)cc2)O1	6.0%	?	3.1%	i	i	-24.8%
COc1ccccc1NC(=O)N1CCN(c2nnc(C)c3c(C)n(-c4ccccc4)nc23)CC1	.	?	.	i	i	?
O=C(CSc1ccsc1[N+](=O)[O-])NCc1ccccc1	-6.7%	-24.5%	3.5%	?	5.8µM*	-4.6%
Cc1cc2ccccc2c[n+]1C	.	-14.3%	.	i	?	0.7%
O=C1c2ccc3c4c(ccc(c24)C(=O)N1c1cccc(O)c1)CC3	13.9%	?	3.5%	i	i	-7.9%

High-throughput results: PubChem BioAssay, National Center for Advancing Translational Sciences (NCATS)
